Measured values from PubChem BioAssay.
For some assays here: Results with a measured potency or affinity are listed apart. Active and inactive are the calls of the source.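 Rule for the calls, unless noted: active = membrane potential signal rise above negative control mean plus 3 SD in both duplicates, also active in the earlier TRPC4 screen; inactive = the rest.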

Experiments:
[1] = test system: TRPC4 beta (transient receptor potential cation channel C4), mouse; assay: TRPC4 cation channel opening, retest – cell-based, Fluo4 calcium, HEK293 TRPC4beta/mu-opioid, duplicates, 10 µM, confirmation (AID 2426;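 active = fluorescence ratio normalized to control raised more than 50% in primary screen plus both repeat runs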); settings: Fluo4 calcium fluorescence, at 10 µM; active compounds read high
[2] = test system: transient receptor potential cation channel C4 beta (TRPC4), mouse; assay: TRPC4 cation channel opening, second retest – cell-based, second round, Fluo4, HEK293 TRPC4beta/mu-opioid, 1 µM, confirmation (AID 2461;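 active = primary screen active and over 50% activation in each of two duplicate runs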); settings: Fluo4 calcium fluorescence, at 1 µM; active compounds read high
[3] = test system: TRPC4 (transient receptor potential cation channel C4 beta), mouse; assay: potentiation of DAMGO EC20 TRPC4 response – cell-based, second round, Fluo-4, HEK293 TRPC4beta/mu-opioid, 1 µM, confirmation (AID 2554;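 active = primary screen hit whose fluorescence ratio, in both repeats, exceeds the weak agonist control mean by 3 SD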); settings: DAMGO EC20, Fluo-4 calcium flux, at 1 µM; active compounds read high
[4] = test system: TRPC4 beta (transient receptor potential cation channel C4), mouse; assay: potentiation of DAMGO EC20 TRPC4 response – cell-based, Fluo-4, HEK293 TRPC4beta/mu-opioid, confirmation (AID 2555;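 active = primary screen hit whose calcium fluorescence ratio, in both repeats, exceeds the weak agonist control mean by 3 SD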); settings: DAMGO EC20, Fluo-4 calcium flux, at 10 µM; active compounds read high
[5] = target: Short transient receptor potential channel 4 (Mus musculus) (UniProt Q9QUQ5); assay: blockers of DAMGO-evoked TRPC4 calcium flux – cell-based, Fluo4, HEK293 TRPC4beta/mu-opioid, confirmation (AID 2636;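 active = calcium signal cut by more than 3 SD below the full-agonist control yet still positive, in both repeats and the earlier primary screen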); settings: at 10 µM; active compounds read high
[6] = target: Short transient receptor potential channel 4 (Mus musculus) (UniProt Q9QUQ5); assay: blockers of DAMGO-evoked TRPC4 calcium flux – cell-based, second round, Fluo4, HEK293 TRPC4beta/mu-opioid, 1 µM, confirmation (AID 2637;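 active = calcium signal ratio cut to more than 3 SD under the fully stimulated control mean yet still positive, in both repeats and the primary screen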;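 for inhibition: percent of integrated ratio relative to wells lacking test compound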); settings: at 1 µM; active compounds read high
[7] = target: Short transient receptor potential channel 4 (Mus musculus) (UniProt Q9QUQ5); assay: calcium entry via TRPC4 opening agents – cell-based, HEK293 TRPC4/mu-opioid, Fluo-4 calcium, dose response (AID 434937;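 active = primary screen activator hit with a dose response curve and TRPC4 channel activation at any tested dose; inactive = no activation, no dose response, or not a primary hit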)
[8] = target: Short transient receptor potential channel 4 (Mus musculus) (UniProt Q9QUQ5); assay: potentiation of DAMGO-evoked TRPC4 calcium signal – cell-based, HEK293 TRPC4/mu-opioid, Fluo-4 calcium, EC20 DAMGO, dose response (AID 434941;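 active = earlier screen potentiator hit that boosts the TRPC4 ion channel at some dose, with a dose response; inactive = no potentiation, no dose response, or not a prior hit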;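 note: calcium entry triggered by an EC20 dose of DAMGO at the co-expressed mu-opioid receptor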)
[9] = target: Short transient receptor potential channel 6 (Mus musculus) (UniProt Q61143); assay: TRPC6 blockade by TRPC4 inhibitor hits – cell-based, HEK293, membrane potential dye, duplicate, selectivity assay for TRPC4 inhibitor project, confirmation (AID 434948;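 active = active in primary screen and both duplicates, each dropping signal beyond three positive-control SD with fluorescence still positive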); settings: HEK293 TRPC6, membrane potential dye fluorescence, at 10 µM, stimulated with maximal-effect acetylcholine; active compounds read high
[10] = target: Short transient receptor potential channel 6 (Mus musculus) (UniProt Q61143); assay: TRPC6 opening by TRPC4 activator hits – cell-based, HEK293, membrane potential dye, duplicate, selectivity assay for TRPC4 activator project, confirmation (AID 434950); settings: HEK293 TRPC6, membrane potential fluorescence, at 10 µM; activation: active compounds read high; outcome: activation
[11] = target: Short transient receptor potential channel 6 (Mus musculus) (UniProt Q61143); assay: positive modulators of mouse TRPC6 channel – HEK293 cells, membrane potential dye, duplicate, selectivity assay for TRPC4 potentiator project, confirmation (AID 434952;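 active = compound raising the membrane signal above positive-control mean plus 3 SD in both repeats, and a primary screen hit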); settings: HEK293 TRPC6, membrane potential dye fluorescence, at 10 µM, maximal acetylcholine added after compound; active compounds read high
[12] = target: Short transient receptor potential channel 4 (Mus musculus) (UniProt Q9QUQ5); assay: calcium flux activators in TRPC4/5HT1a cells, counter-screen for TRPC4 activator project, cell-based, second counter screen, HEK293 TRPC4/5HT1a, Fluo-4 (AID 434977;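 active = calcium signal rise above buffer-control mean plus 5 SD in both duplicates, and also a hit in the primary screen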); settings: Fluo-4 calcium flux, at 10 µM; active compounds read high
[13] = serotonin-gated TRPC4 signal block – cell-based, second counter screen, HEK293 TRPC4/5HT1a, Fluo-4, counter-screen for TRPC4 inhibitor project, confirmation (AID 434978;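 active = primary screen active whose calcium signal fell more than 3 SD beyond the full-serotonin control mean in both duplicate plates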;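 for outcome: serotonin given first at submaximal then at maximal dose after compound preincubation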); settings: Fluo-4 calcium flux, at 10 µM, serotonin added to trigger calcium flux; active compounds read high
[14] = test system: TRPC4 (mouse), co-expressed with 5HT1a in HEK293; assay: enhancement of serotonin-evoked TRPC4 response – cell-based, second counter screen, HEK293 TRPC4/5HT1a, Fluo-4, counter-screen for TRPC4 potentiator project, confirmation (AID 434979;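 active = signal rise over 3 SD above mean of control wells given weak agonist, in both repeats and first screen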); settings: Fluo-4 calcium flux, at 10 µM, serotonin added at its EC20 dose; active compounds read high
[15] = nonspecific calcium rise without TRPC4 – cell-based, HEK293 mu-opioid receptor line, counter-screen for TRPC4 activator project, confirmation (AID 449723;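 active = hit in primary screen, with calcium signal over 5 SD above buffer well mean in both duplicates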;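 note: counter screen cells carry the mu-opioid receptor alone and lack TRPC4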); settings: HEK293 mu-opioid cells, Fluo-4 calcium fluorescence, at 10 µM; active compounds read high
[16] = nonspecific potentiation of DAMGO calcium response – cell-based, HEK293 mu-opioid receptor line, counter-screen for TRPC4 allosteric potentiator project, confirmation (AID 449724;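 active = calcium signal rise more than 3 SD above the low-dose agonist control mean, in both duplicate plates and the primary screen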); settings: HEK293 mu-opioid receptor cells, Fluo-4 calcium flux, at 10 µM, compound added before EC20 DAMGO stimulus; active compounds read high

Measured: inhibition

Short transient receptor potential channel 6 (Mus musculus), sequence (Q61143 whole entry, looked up): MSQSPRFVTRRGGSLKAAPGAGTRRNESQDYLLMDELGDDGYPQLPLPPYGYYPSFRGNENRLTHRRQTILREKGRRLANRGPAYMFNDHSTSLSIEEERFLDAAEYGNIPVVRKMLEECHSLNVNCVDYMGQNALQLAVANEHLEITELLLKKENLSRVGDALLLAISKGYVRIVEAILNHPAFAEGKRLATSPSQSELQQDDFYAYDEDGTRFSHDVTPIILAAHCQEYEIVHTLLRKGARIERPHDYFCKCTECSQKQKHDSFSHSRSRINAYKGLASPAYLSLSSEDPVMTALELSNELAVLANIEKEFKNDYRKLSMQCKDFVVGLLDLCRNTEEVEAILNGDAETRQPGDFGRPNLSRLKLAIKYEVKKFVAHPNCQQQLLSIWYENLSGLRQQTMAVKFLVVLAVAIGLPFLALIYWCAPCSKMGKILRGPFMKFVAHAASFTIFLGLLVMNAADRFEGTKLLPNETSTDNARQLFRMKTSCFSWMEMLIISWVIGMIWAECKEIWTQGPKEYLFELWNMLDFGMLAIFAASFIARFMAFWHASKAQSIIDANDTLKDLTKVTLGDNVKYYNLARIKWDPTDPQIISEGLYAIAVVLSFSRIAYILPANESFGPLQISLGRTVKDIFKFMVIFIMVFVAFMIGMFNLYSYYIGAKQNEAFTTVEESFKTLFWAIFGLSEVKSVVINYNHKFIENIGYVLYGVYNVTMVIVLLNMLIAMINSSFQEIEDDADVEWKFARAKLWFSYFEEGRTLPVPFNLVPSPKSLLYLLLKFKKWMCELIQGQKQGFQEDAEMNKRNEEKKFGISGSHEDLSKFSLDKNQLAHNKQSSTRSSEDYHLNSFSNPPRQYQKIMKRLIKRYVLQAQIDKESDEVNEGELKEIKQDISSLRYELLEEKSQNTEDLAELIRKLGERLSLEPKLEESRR
Short transient receptor potential channel 4 (Mus musculus), sequence (Q9QUQ5 whole entry, looked up): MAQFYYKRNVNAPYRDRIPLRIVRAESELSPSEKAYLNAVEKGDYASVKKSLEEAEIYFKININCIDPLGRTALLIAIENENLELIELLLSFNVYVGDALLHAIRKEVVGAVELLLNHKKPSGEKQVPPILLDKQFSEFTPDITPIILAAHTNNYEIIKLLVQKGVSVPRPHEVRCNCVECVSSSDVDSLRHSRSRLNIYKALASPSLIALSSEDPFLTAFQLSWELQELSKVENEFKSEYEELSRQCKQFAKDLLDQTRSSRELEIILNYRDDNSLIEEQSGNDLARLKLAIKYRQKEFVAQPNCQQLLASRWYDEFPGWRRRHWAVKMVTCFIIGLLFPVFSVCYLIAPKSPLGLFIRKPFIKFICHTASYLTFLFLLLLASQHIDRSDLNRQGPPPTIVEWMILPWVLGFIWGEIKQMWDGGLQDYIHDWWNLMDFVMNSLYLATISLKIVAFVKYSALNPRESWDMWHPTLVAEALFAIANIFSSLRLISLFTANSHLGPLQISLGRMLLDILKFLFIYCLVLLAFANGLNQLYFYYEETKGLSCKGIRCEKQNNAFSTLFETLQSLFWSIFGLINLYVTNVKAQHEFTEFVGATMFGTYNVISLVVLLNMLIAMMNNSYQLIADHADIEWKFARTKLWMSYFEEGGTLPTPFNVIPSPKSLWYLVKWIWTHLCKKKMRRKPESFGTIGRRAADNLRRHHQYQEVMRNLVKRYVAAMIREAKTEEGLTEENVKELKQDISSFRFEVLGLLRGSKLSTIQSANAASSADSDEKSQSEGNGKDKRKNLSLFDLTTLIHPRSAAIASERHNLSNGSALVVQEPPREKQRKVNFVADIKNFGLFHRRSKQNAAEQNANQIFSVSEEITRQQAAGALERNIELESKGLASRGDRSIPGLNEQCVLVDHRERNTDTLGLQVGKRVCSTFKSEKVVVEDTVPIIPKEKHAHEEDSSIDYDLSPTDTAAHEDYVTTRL

CC(C)CCN1CCN(Cc2ccsc2)CC1CCO (centres undefined)
active: [5] 90% | [6] 45% | [13] 33.8%
inactive: all other assays above

Oc1ccc(CN2CCc3ccccc3C2)c2cccnc12
active: [5] 97% | [6] 45% | [9] 58% | [13] 19.6%
inactive: all other assays above

Cc1cc(C)c2c(=O)n(CC(=O)NCCCN3CCN(c4ccccc4F)CC3)sc2n1
active: [5] 90% | [6] 55%
inactive: all other assays above

CCCCCN1C2=NCCN2c2ccccc21
active: [5] 94% | [6] 70% | [13] 25.1%
inactive: all other assays above

COc1ccc2c(c1)C=C(CN1CCC(CO)(CCc3ccccc3)CC1)CO2
active: [5] 102% | [13] 35.7%
inactive: all other assays above

N=c1c2c(n(Cc3ccc(Cl)cc3)c3c1CCC3)CCC2
active: [5] 96% | [6] 50% | [9] 34.5% | [13] 10.6%
inactive: all other assays above

O=C(NC1CCCCC1)N1CCN(C(c2ccccc2)c2ccccc2)CC1
inactive: all assays above

Cc1ccc2cc(CN(CCN3CCOCC3)C(=O)NCc3ccccc3)c(=O)[nH]c2c1C
active: [5] 80% | [6] 42% | [13] 34%
inactive: all other assays above

Cc1n[nH]c(C)c1CCCCOc1ccccc1
active: [5] 95% | [6] 40% | [13] 31.5%
inactive: all other assays above

COc1ccc(F)cc1C(=O)C1CCCN(Cc2ccc3c(c2)OCCO3)C1 (centres undefined)
active: [5] 94% | [13] 38.7%
inactive: all other assays above

CCOC(=O)C1(CC2CC2)CCN(Cc2cc(Cl)c(O)c(OC)c2)CC1
active: [5] 71%
inactive: all other assays above

Oc1ccc(Nc2nc(N3CCCC3)c3ccccc3n2)cc1
active: [5] 95% | [9] 39.5% | [13] 36.8%
inactive: all other assays above

CCc1ccc(/C=C2/SC(=S)N(CCCC(=O)Nc3ccccc3C(=O)O)C2=O)cc1
active: [5] 93% | [13] 21.2%
inactive: all other assays above

Cc1cc([N+](=O)[O-])ccc1NCc1ccco1
active: [5] 92% | [13] 14.5%
inactive: all other assays above
